Reference: PubChem BioAssay (NCI)
This is part of a sample that, as a whole, favours compounds with a hit. Of some 83,000 tested, about 20% had one in any assay.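 Values shown are percent growth following 48 h exposure of cells in 96-well plates to a single concentration of compound; below 10 was considered active.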 Unmarked numbers belong to inactive results. Calls of active or inactive are those of the source.

System: MDA-MB-468 breast
Assay: NCI-60 one-dose screen, 48 h (100 = growth as untreated, 0 = no growth, -100 = all killed)
Details: 10 µM unless noted

How did the growth turn out when `Cc1cccc2c(=O)c3c(sc12)c(NCCNCCO)nc1ccccc13` was run?
The growth was -19.1% (active).

How did the growth turn out when `CC/C(=C(/c1ccc(Cl)cc1)c1ccc(OCCN2CCCC2)cc1)c1ccc(OC)cc1` was run?
The growth was 46.5%.

Which growth does the source give for `COc1ccc(/C(C#N)=C/c2cc(OC)c(OC)c(OC)c2)cc1` here?
The growth was 27.6%.

With `CO[C@@H]1[C@H](N(C)C(=O)c2ccccc2)C[C@@H]2O[C@]1(C)n1c3ccccc3c3c4c(c5c6ccccc6n2c5c31)C(=O)NC4=O` as the compound, how does the growth read?
Its growth is -12.7% (active).

Which growth does the source give for `COc1cc2oc(-c3cccc(C(=O)Nc4ccc(C#N)cc4)c3)cc(=O)c2c(O)c1OC` here?
Its growth is 77.3%.

`O=C(Nc1ccc(F)c(F)c1)c1cc(-c2ccc(F)cc2F)ccc1O` was tested. Which growth did it give?
The growth was -8.51% (active).

For `Oc1ccc(CCC2CCCC(CCc3ccc(OCCF)cc3)N2)cc1` (stereo not given), which growth is on record?
Its growth is 110%.

Which growth does the source give for `CCCCCCNC(=O)Oc1ccc(/C(=C(/C)c2ccc(OC)cc2)c2ccc(OCCN3CCCC3)cc2)cc1` here?
Its growth is 87.1%.

With `N/C(=N\C(N)=N\c1nc2ccccc2s1)c1ccc2ccccc2c1` as the compound, how does the growth read?
Its growth is 109%.

How did the growth turn out when `COc1ccc(CNc2ccc3nc(CCC4CCCCC4)[nH]c3c2)cc1` was run?
Its growth is 39.1%.

For `O=C1CCCN1C1CCN(Cc2cc3ccccc3[nH]c2=O)c2ccccc21` (stereo not given), which growth is on record?
The growth was 83.5%.

How did the growth turn out when `CO[C@H]1/C=C/O[C@@]2(C)Oc3c(C)c(O)c4c(c3C2=O)C(=O)C(/C=N/N(c2ccccc2)c2ccccc2)=C(NC(=O)/C(C)=C\C=C\[C@H](C)[C@H](O)[C@@H](C)[C@@H](O)[C@@H](C)[C@H](OC(C)=O)[C@@H]1C)C4=O` was run?
Its growth is -2.58% (active).

For `CCCCCCCC/C=C/CCCCCCCC1=NC(C)(C)CN1c1ccccc1`, which growth is on record?
The growth was 85.7%.

Which growth does the source give for `Nc1n[nH]c2cccc(C#Cc3cccc(C(=O)Nc4ccc(Cl)c(C(F)(F)F)c4)c3)c12` here?
The growth was 74.4%.

`CCOC(=O)c1ccoc1` was tested. Which growth did it give?
The growth was 95.7%.

For `NC(N)=N/N=C/c1ccc([N+](=O)[O-])cc1`, which growth is on record?
Its growth is 85.5%.

`CN(C)CCC(=O)C1CC1` was tested. Which growth did it give?
The growth was 104%.

Which growth does the source give for `COc1ccc(Cn2nc(-c3ccccc3)c3c2CCc2cnoc2-3)cc1` here?
Its growth is 43.1%.

For `CCOP(=O)(OCC)OC[C@]12CCC(C)(C)CC1C1=CC[C@@H]3[C@@]4(C)CCCNC(C)(C)[C@@H]4CC[C@@]3(C)[C@]1(C)CC2` (stereo not given in full), which growth is on record?
The growth was 53.5%.

For `Nc1ccccc1NC(=O)c1ccc(CSc2nc(N3CCOCC3)c3cccn3n2)cc1`, which growth is on record?
The growth was -11.1% (active).

With `O=C(O)c1occ(Cl)c1Cl` as the compound, how does the growth read?
The growth was 107%.

With `N[C@H]1CCC[C@@H]1NCCCCN1C(=O)c2cccc3cc([N+](=O)[O-])cc(c23)C1=O` as the compound, how does the growth read?
Its growth is 38.8%.

For `CCC(=O)Sc1ccccc1C(=O)Nc1ccc(Cl)cc1`, which growth is on record?
The growth was 27%.

`CN(C)CCCNc1c2ccc(Cl)cc2nc2c1oc1ccccc12` was tested. Which growth did it give?
The growth was -49.6% (active).

`COc1cc2ncnc(Nc3ccc4c(cnn4C(=O)Nc4ccccc4)c3)c2cc1OC` was tested. Which growth did it give?
The growth was 52%.

`Nc1c(C(=O)Nc2cccc3cnccc23)sc2nc3c(cc12)CN(Cc1ccccc1)CC3` was tested. Which growth did it give?
The growth was 94.8%.

With `CCN(CC)P(=O)(N(CC)CC)N(CCCSC/C=C(\C)CC/C=C(\C)CCC=C(C)C)CCCN1CCN(C)CC1` as the compound, how does the growth read?
The growth was 92.4%.

How did the growth turn out when `CCc1ccc(C(=O)/C=C/C23c4ccccc4C(c4ccccc42)C2C(=O)NC(=O)C23)cc1` (stereo not given) was run?
The growth was -15.9% (active).

Which growth does the source give for `Cc1cccnc1NC1OC(=O)c2ccccc21` (stereo not given) here?
The growth was 103%.

`COC(=O)c1ccc(NC(=O)CSc2nc3ccccc3c(=O)n2-c2ccccc2)cc1` was tested. Which growth did it give?
The growth was 104%.

With `O=C(Nc1ccc(NCCN2CCOCC2)nc1)c1ccc([N+](=O)[O-])cc1` as the compound, how does the growth read?
Its growth is 104%.

How did the growth turn out when `O=C(NC1=CC(=O)c2ccccc2C1=O)c1ccccc1` was run?
The growth was -91% (active).

Which growth does the source give for `Cc1nc2ccccc2c(/C=C/c2ccc(F)cc2)c1C(N)=O` here?
The growth was 107%.

With `CCN1Cc2c(/C=C/c3ccccc3)nc3ccc(OC)cc3c2N(c2cccc(Cl)c2)C1` as the compound, how does the growth read?
Its growth is 48.3%.

With `C=C[C@H]1CCC/C=C/[C@@H]2C[C@H](O)C[C@H]2[C@H](O)/C=C/C(=O)O1` as the compound, how does the growth read?
The growth was -42.7% (active).

With `c1ccc(-c2nc(N3CCNCC3)c3nc(-c4ccccc4)oc3n2)cc1` as the compound, how does the growth read?
Its growth is -37.2% (active).

With `Cc1ccc(N=NC2C(=O)N(c3ccc(Cl)cc3)N(c3ccc(Cl)cc3)C2=O)cc1` as the compound, how does the growth read?
Its growth is 107%.

For `O=[N+]([O-])c1cc2ncccc2c2ncccc12`, which growth is on record?
Its growth is 89%.

With `Nc1nc(N(Cc2ccccc2)c2ccccc2)c2cn[nH]c2n1` as the compound, how does the growth read?
The growth was 33.3%.

For `Cc1cc(Nc2nc(N3CCN(C)CC3)nc3ccccc23)n[nH]1`, which growth is on record?
The growth was 90%.
